# PubChem BioAssay (Tox21)
# Inconclusive results are not listed. Unmarked numbers belong to inactive results. The source made the active and inactive calls. Calls come from the whole dose curve.
# Target: Beta-2 adrenergic receptor (Homo sapiens) (UniProt P07550)
# Assay: Adrenergic beta2 receptor (ADRB2) small molecule antagonists, cell-based qHTS assay (AID 1963592); note: nearly all actives have a fitted effect of over 50% in size
# Settings: CHO-ADRB2 cells, isoproterenol-stimulated cAMP HTRF ratio, 0.5 h; series mostly up to 92.4 µM; activity change, negative = inhibition: at the top concentration
# How it was run: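 Assay format: CHO-ADRB2 cells, 18-20hr seeding at 37C/5% CO2, then compound plus 1nM isoproterenol agonist mix for 0.5hr RT. Homogeneous time-resolved fluorescence cAMP detection after 1hr, expressed as 665/615 nm ratio.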
# % is set by controls: 0 for no effect and ±100 for the full control effect; potency is the fitted concentration of half-maximal effect.
# Chain of Beta-2 adrenergic receptor (Homo sapiens) (P07550 whole entry, looked up): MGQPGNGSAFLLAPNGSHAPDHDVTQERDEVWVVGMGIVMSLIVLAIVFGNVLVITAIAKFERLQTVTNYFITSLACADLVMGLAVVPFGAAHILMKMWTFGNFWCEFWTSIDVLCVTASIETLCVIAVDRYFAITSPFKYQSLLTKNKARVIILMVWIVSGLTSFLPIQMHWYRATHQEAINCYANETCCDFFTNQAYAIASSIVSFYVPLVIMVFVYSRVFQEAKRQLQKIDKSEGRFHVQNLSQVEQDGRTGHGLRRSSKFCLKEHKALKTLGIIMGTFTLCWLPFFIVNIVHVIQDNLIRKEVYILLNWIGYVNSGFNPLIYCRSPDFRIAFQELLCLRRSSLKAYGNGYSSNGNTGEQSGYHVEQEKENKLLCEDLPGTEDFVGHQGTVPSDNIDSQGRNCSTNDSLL
Compound,"activity change, negative = inhibition",Potency
OC[C@H]1O[C@@H]2O[C@H]3[C@H](O)[C@@H](O)[C@@H](O[C@H]4[C@H](O)[C@@H](O)[C@@H](O[C@H]5[C@H](O)[C@@H](O)[C@@H](O[C@H]6[C@H](O)[C@@H](O)[C@@H](O[C@H]7[C@H](O)[C@@H](O)[C@@H](O[C@H]8[C@H](O)[C@@H](O)[C@@H](O[C@H]9[C@H](O)[C@@H](O)[C@@H](O[C@H]1[C@H](O)[C@H]2O)O[C@@H]9CO)O[C@@H]8CO)O[C@@H]7CO)O[C@@H]6CO)O[C@@H]5CO)O[C@@H]4CO)O[C@@H]3CO,0.705% [at 42.5 µM],
CCCCCCCCCCCCOC(C)=O,6.43%,
S=C(S)NCCNC(=S)S,-4.76%,
C=Cc1ccc(C(C)(C)C)cc1,0.648%,
CCN[C@H]1C[C@H](C)S(=O)(=O)c2sc(S(N)(=O)=O)cc21,-9.93% [at 42.5 µM],
O=c1c2ccccc2oc2ccccc12,-2.89%,
Nc1ncn([C@H]2C[C@H](O)[C@@H](CO)O2)c(=O)n1,6.32% [at 42.5 µM],
CC(=O)Nc1ccc(S(=O)(=O)Cl)cc1,2.21%,
CC(C)(C)C(=O)CCc1ccc(Cl)cc1,5.21%,
CC(=O)NNC(C)=O,0.971%,
O=[N+]([O-])c1ccc(Cl)cc1Cl,8.07%,
OCC1CC=CCC1 (stereo not given),7.82%,
C=CCN(CC=C)CC=C,-0.723%,
O=C(Cl)c1c(Cl)cccc1Cl,3.95%,
NCCCN(CCO)CCO,,217 nM (active)
CC1=C(C(=O)O)N2C(=O)[C@@H](NC(=O)[C@H](N)C3=CCC=CC3)[C@H]2SC1,-4.57% [at 42.5 µM],
C#CC(O)C(CC)CCCC (stereo not given),4.46%,
C=C1CCC2CC1C2(C)C (stereo not given),5.61%,
CC(C)CCOCc1ccccc1,2.3%,
CC1(C)C(=O)N(Cl)C(=O)N1Br,-2.08%,

Compound,"activity change, negative = inhibition",Potency
CCOc1ccc(OCC)c(Cl)c1,-4.62%,
c1ccc(-c2nc[nH]c2-c2ccccc2)cc1,-21.2% [at 42.5 µM],
CCOc1ccc2nc(S(N)(=O)=O)sc2c1,-6.67% [at 42.5 µM],
O=C1CC[C@@H](C(=O)O)N1,10.4% [at 42.5 µM],
CCCCC(CC)C(=O)OCCOCCOCCOCCOC(=O)C(CC)CCCC (stereo not given),-9.9%,
O=C(O)CNC(=O)CNC(=O)CNC(=O)CSC(=O)c1ccccc1,9.91% [at 42.5 µM],
CC(O)CC(C)O (stereo not given),1.62%,
Clc1sc(Cl)c(Cl)c1Cl,0.314%,
C/C=C(\C)C(C)=O,1.23%,
CC1=NN(c2cccc(S(=O)(=O)O)c2)C(=O)C1,-4.35%,
C=CCOC(=O)c1ccc(C(=O)OCC=C)c(C(=O)OCC=C)c1,5.48%,
Cc1ccc(N)cc1S(=O)(=O)O,-6.32%,
CC(C)(CO)[N+](=O)[O-],5.62%,
C[Si](C)(C)O[Si](O)(O)O,0.151%,
CC(Cc1ccccc1)(NC(=O)CN)c1ccccc1 (stereo not given),-4.56% [at 42.5 µM],
N[C@@H](CCC(=O)O)C(=O)O,10.8%,
C=C(C)C1CC=C(C)C(=O)C1 (stereo not given),-3.56%,
CC(CO)(CO)[N+](=O)[O-],-1.68%,
NNC(=O)CP(=O)(c1ccccc1)c1ccccc1,-21.1% [at 42.5 µM],
C=CCCC(=O)O,4.04%,
